AmpC no deterg = qHTS Inhibitors of AmpC Beta-Lactamase (assay without detergent); P00811; AmpC nitrocefin hydrolysis, absorbance 480 nm, 0.0001% Triton; Potency, µM (series often up to 57.1 µM), without a hit: top-dose activity change, negative = inhibition, actives largely listed as inhibitors; 330,000 compounds, 0.52% hits;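 also: plate controls were no compound for no effect and no enzyme for full effect; nearly all actives have a fitted effect of over 20% in size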
Target sequence (P00811 whole entry, looked up): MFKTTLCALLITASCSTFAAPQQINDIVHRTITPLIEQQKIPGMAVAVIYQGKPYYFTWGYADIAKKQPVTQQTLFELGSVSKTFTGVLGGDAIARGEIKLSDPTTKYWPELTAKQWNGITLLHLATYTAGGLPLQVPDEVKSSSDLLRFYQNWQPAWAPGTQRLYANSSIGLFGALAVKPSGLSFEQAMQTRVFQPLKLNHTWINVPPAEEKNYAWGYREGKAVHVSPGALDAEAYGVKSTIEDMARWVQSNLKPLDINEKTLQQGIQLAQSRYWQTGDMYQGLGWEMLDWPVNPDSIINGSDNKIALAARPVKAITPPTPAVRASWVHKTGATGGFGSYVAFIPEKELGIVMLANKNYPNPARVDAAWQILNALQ
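20 mM phosphate pH 7.0 + 0.01% (detergent screen) or 0.0001% Triton X-100; 5.3 nM AmpC reagent; cpd preinc 15 min RT; nitrocefin (800 uM stock) to start; A480 q20 s × 4 min; Activity was normalised to no-enzyme and no-compound control wells.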
Pf growth 96h = Primary qHTS for delayed death inhibitors of the malarial parasite plastid, 96 hour incubation; P. falciparum luciferase reporter growth, 96 h; Potency, µM (titrated, usually from 28.7 µM), for the others: top-dose activity change, negative = inhibition, actives largely listed as inhibitors; 320,000 compounds, 6.9% hits; also: % is scaled to controls: 0 for no effect and ±100 for the full control effect
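Readout is luminescence from an integrated firefly luciferase in P. falciparum. Red cells, 2% hematocrit and 0.05% parasitemia final, were cultured with compound through two parasite generations (96 hours) at 37 C, 5% CO2.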
SARS PLpro yeast = qHTS of Yeast-based Assay for SARS-CoV PLP; S. cerevisiae expressing SARS-CoV PLpro, growth rescue; Potency, µM (titrated, usually from 32.9 µM), for inactives: top-dose activity, positive = growth rescue, usual class: activators; 330,000 compounds, 0.19% hits; AID 485353, 2010; calls by dose curve; also: 0% is about no effect; nearly all actives have a fitted effect of over 55% in size
Sm TGR inh = qHTS Assay for the Inhibitors of Schistosoma Mansoni Peroxiredoxins; purified TGR, DTNB reduction, TNB absorbance 405 nm; Potency, µM (top dose mostly 114 µM), for the others: at the top dose activity change, negative = inhibition, usual class: inhibitors; 360,000 compounds, 3% hits; AID 485364, 2010; also: % is scaled to controls: 0 for no effect and ±100 for the full control effect; nearly all actives have a fitted effect of over 60% in size
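First, TGR (20 nM dispensed) and NADPH were mixed with compound. Second, a 15 min room-temperature incubation followed. Third, further NADPH and then DTNB were added to start the reaction. Finally, TNB absorbance was monitored kinetically.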
Pf growth 48h = Primary qHTS for delayed death inhibitors of the malarial parasite plastid, 48 hour incubation | P. falciparum luciferase growth in erythrocytes, 48 h | Potency, µM (highest dose often 28.7 µM), inactives show top-dose activity change, negative = inhibition, most hits filed as inhibitors | 310,000 compounds, 5.9% hits | AID 504832, 2011; also: % is scaled to controls: 0 for no effect and ±100 for the full control effect
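Growth was read as firefly luciferase luminescence after a 48 h, 37 C, 5% CO2 exposure of compounds to reporter-bearing P. falciparum cultures (0.1% parasitemia, 2% hematocrit final) in Albumax-supplemented RPMI 1640.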
AmpC inh detg = qHTS Inhibitors of AmpC Beta-Lactamase (assay with detergent); P00811; AmpC hydrolysis of nitrocefin, absorbance 480 nm, 0.01% Triton; Potency, µM (doses to about 114 µM), for the others: at the highest dose activity change, negative = inhibition, most hits filed as inhibitors; 370,000 compounds, 0.041% hits;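 also: 0% = no-compound wells and -100% = no-enzyme wells; nearly all actives have a fitted effect of over 25% in size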
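20 mM phosphate pH 7.0 + 0.01% (detergent screen) or 0.0001% Triton X-100; 5.3 nM AmpC reagent; cpd preinc 15 min RT; nitrocefin (800 uM stock) to start; A480 q20 s × 4 min; Activity was normalised to no-enzyme and no-compound control wells.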
* marks the source's active call; other numbers are inactive results; ? = inconclusive; / = no result given; ! = a repeat was not active; [ ] = remark or other dose. Compounds with a hit are over-represented: about 12% of the library has one in this group of screens. Unless noted, calls follow the shape of the dose curve; as a rule, active = well fitted curve in the direction sought with a large enough effect; inconclusive = small, poorly fitted or top-dose-only effect, or another doubt; inactive = no such curve, though single readings can be large; an effect the other way counts as inactive or inconclusive. Potency is read from the fitted curve at half-maximal effect.

SMILES	AmpC no deterg	Pf growth 96h	SARS PLpro yeast	Sm TGR inh	Pf growth 48h	AmpC inh detg
CCCCN(CC)C(=O)CSc1nc2n[nH]c(C)c2c(=N)n1-c1cccc(Cl)c1	/	/	/	9.2%	/	-7.7%
CCn1c(N2CCN(Cc3ccc([N+](=O)[O-])cc3)CC2)nc2ccccc21	106.7%	13.1µM*	1.0%	-6.4%	?	-0.6%
COc1ccccc1CNCC(O)Cn1c2ccccc2c2ccccc21 (stereo not drawn)	26.1%	2.08µM*	-0.7%	-1.4%	1.47µM*	-0.2%
Oc1c(C(Nc2ccccn2)c2ccccc2F)ccc2cccnc12 (stereo not drawn)	/	/	/	2µM*	/	0.5%
COc1ccc(CN(Cc2ccc(OC)cc2)S(=O)(=O)c2ccc(-n3cnnn3)c(C)c2)cc1	-5.7%	13.1µM*	-5.3%	25.4%	?	4.7%
CCn1c2ccccc2c2cc(NC(=O)c3ccco3)ccc21	-42.8%	/	-8.6%	-18.5%	13.1µM*	?
O=C1NN(c2ccccc2)C(=O)/C1=C\c1coc2ccc(O)cc2c1=O	-36.5%	37.7%	-1.8%	15.8µM*	-2.2%	?
COc1ccc(C2NC(=O)CS2)cc1OC (stereo not drawn)	-9.9%	-20.6%	0.5%	3.8%	7.3%	?
COc1ccccc1/C=N/NC(=O)CN(C1=NS(=O)(=O)c2ccccc21)c1ccccc1	0.0%	0.147µM*	4.4%	-1.5%	0.8%	-7.1%
Cc1ccc(S(=O)(=O)c2cnc(SCC(=O)Nc3cc(C)cc(C)c3)nc2N)cc1	/	/	/	-9.6%	/	-7.3%
O=C(C1=C[C@@H](c2ccc(C(F)(F)F)cc2)C[C@@H](OCCCCO)O1)N1CCN(Cc2ccccc2)CC1	207.8%	?	-0.7%	?	?	0.2%
Cc1ccc(-n2c(SCC(=O)N(C)C3CCS(=O)(=O)C3)nc3ccccc3c2=O)c(C)c1 (stereo not drawn)	78.3%	/	0.2%	/	/	/
CC(=O)Oc1ccc2c(C)c(CC(=O)N3CCN(C(=O)C4COc5ccccc5O4)CC3)c(=O)oc2c1C (stereo not drawn)	179.9%	?	-1.3%	-19.6%	11.7µM*	1.5%
COc1ccccc1N(CC(O)Cn1c2ccccc2c2ccccc21)S(=O)(=O)c1ccccc1 (stereo not drawn)	-23.9%	10.4µM*	-11.3%	6.6%	11.7µM*	1.8%
COc1ccc(Cn2c(-c3ccccc3)nc3c(c(=O)c4ccccc4n3C)c2=O)cc1	-22.5%	11.7µM*	9.0%	-0.5%	-14.8%	-9.8%
CCOc1ccc(/C=N/Nc2ccccc2)cc1	-32.0%	46.0%	0.3%	25.1µM*	3.0%[0.00184 µM]	0.1%
Cc1ccc(C)c(N2CCN(C(=O)c3cnc4c(-c5ccccc5)c(C)nn4c3C)CC2)c1	/	/	/	-0.8%	/	?
CC(=C1C(=O)c2ccccc2C1=O)N1CCN(C/C=C/c2ccccc2)CC1	-11.7%	/	-0.6%	?	-14.6%	-2.0%
CCCCNC(=O)c1nn(-c2ccc(C)cc2)c(=O)c2c1c1ccccc1n2C	/	/	/	12.4%	/	-3.2%
COc1ccc(-c2nc(CN3CCC(c4ccccc4)CC3)c(C)o2)cc1OC	100.0%	13.1µM*	0.4%	?	11.7µM*	1.2%
Cc1cc([N+](=O)[O-])nn1CCCC(=O)N1CCN(c2ccc(F)cc2)CC1	1.2%	17.6%	-9.1%	0.9%	10.0%	?
C[C@@]1([C@@H](NC(=O)c2cccs2)c2ccc(-c3ccccc3)cc2)C[C@H]1C1CCCCC1	-32.6%	2.62µM*	-9.5%	-7.2%	1.85µM*	-11.5%
O=C(c1ccccc1)c1cn(CC(=O)N2CCCC2)c2ccccc12	16.2%	3.7µM*	6.7%	0.0%	/	?
O=C(CSc1nc(-c2cccs2)nc2cc(=O)[nH]n12)Nc1ccccc1Cl	/	/	/	0.5%	/	-13.6%
O=C(Nc1ccc2nc(-c3cccnc3)[nH]c2c1)C1CCCCC1	-29.7%	-18.4%	19.5%	-6.8%	47.4%	-5.7%
SMILES	AmpC no deterg	Pf growth 96h	SARS PLpro yeast	Sm TGR inh	Pf growth 48h	AmpC inh detg
Cc1ccccc1NC(=O)c1ccc2nc(N3CCOCC3)sc2c1	0.5%	?	-2.1%	1.4%	-5.1%	-2.4%
Cc1ccc(C2(c3noc(CN(C)Cc4cnn(C)c4)n3)CCCC2)cc1	0.6%	11.7µM*	0.6%	-0.1%	10.7%	-1.6%
COc1ccc(N2CCN(C(=O)c3nn(C)c4c3CS(=O)(=O)c3ccccc3-4)CC2)cc1	41.9%	6.5%	2.6%	4.1%	-7.6%	5.1%
CC(C)(C)NC(=O)C(c1ccncc1)N(Cc1ccc(F)cc1)C(=O)c1ccc(-c2ccccc2)[nH]1 (stereo not drawn)	126.8%	?	10.3%	31.6µM*	?	1.6%
Cc1nc(C)c(C(=O)NNC(=O)Nc2ccc(Cl)cc2)s1	-19.9%	33.3%	0.4%	14.0%	7.8%	-6.4%
CCOC(=O)c1ccc(NC(=S)NNC(=O)C2(C)CC2(Cl)Cl)cc1 (stereo not drawn)	-29.5%	?	-4.9%	-6.6%	26.9%	-4.8%
CCOC(=O)c1ccc(S(=O)(=O)NNc2ccc(C(F)(F)F)cn2)cc1	-15.5%	/	2.1%	/	/	/
CCCCSc1ncnc2c1c(-c1ccccc1)cn2-c1cccc(F)c1	/	/	/	-1.1%	/	-2.3%
C=CCN1C(=O)C(Cc2ccc(OC)cc2)S/C1=N/N=C/c1ccco1 (stereo not drawn)	-1.8%	?	-3.3%	39.8µM*	9.28µM*	-0.2%
CC(C(=O)NCCC1=CCCCC1)N1C(=O)c2ccccc2C1=O (stereo not drawn)	2.4%	5.86µM*	-6.7%	-10.6%	-18.5%	-18.3%
CC1=C(C#N)C(=O)NC(=O)/C1=C\c1ccc(-c2ccc(C)cc2[N+](=O)[O-])o1	-39.8%	-3.3%	-2.0%	8.91µM*	0.0%	-1.2%
O=C(CN1C(=O)C2C3C=CC(C3)C2C1=O)NCCN1CCCc2ccccc21 (stereo not drawn)	10.8%	0.0%	2.7%	50.1µM*	/	?
COc1ccc(NC(=O)c2nc[nH]c2C(=O)N[C@@H](CC(C)C)C(=O)OC(C)(C)C)cc1	10.0%	?	0.6%	-0.9%	10.4µM*	-5.4%
FC(F)(F)c1cccc(NC(=S)NCC2COc3ccccc3O2)c1 (stereo not drawn)	-43.1%	17.9%	-70.6%	-5.1%	5.0%	-5.9%
CC(C)CCN1C(=O)c2ccccc2CC1(C)C(=O)NC1CCCCC1 (stereo not drawn)	/	/	/	3.9%	/	13.6%
NC(N)=Nc1ccc(N=C(N)N)cc1	-21.2%	8.28µM*	1.8%	0.9%	?	-10.6%
CC1CCC2(CC1)SCC(=O)N2c1ccc(F)cc1 (stereo not drawn)	10.3%	10.6%	-4.0%	1.0%	28.8%	-8.1%
